# Assay outcomes as filed in PubChem.
# A selection: hits, their analogues and other compounds. The true share with any hit is near 4.7%.
# D1 ag: agonists of human D1 dopamine receptor. AID 504660. HEK293 T-REx D1 cells, calcium flux, agonist mode. activation, % at 2 µM. P21728. 360,000 compounds, 1% hits; further: 0% is about no effect
# Target sequence (P21728 whole entry, looked up): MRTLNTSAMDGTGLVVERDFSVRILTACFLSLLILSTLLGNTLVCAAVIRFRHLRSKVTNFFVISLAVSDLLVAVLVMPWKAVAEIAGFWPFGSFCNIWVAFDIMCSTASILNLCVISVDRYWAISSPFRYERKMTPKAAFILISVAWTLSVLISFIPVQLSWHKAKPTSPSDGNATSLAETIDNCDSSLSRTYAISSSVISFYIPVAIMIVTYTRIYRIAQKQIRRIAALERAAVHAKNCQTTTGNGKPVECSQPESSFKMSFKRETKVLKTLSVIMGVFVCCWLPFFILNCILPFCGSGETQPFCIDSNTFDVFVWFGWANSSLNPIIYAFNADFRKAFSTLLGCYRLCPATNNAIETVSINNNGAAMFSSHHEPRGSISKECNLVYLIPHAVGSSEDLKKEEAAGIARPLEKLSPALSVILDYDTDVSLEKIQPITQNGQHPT
#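 Inducible HEK293 T-REx D1 cells, force-coupled to calcium signalling, were plated at 4000 cells/well with tetracycline and held overnight at 30 C. After no-wash calcium dye loading, compound-evoked calcium rise over 180 s flagged agonists.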
# D1 PAM: human D1 dopamine receptor positive modulation. potentiation, % at 10 µM. HEK293 TREx D1 cells, calcium flux, dopamine EC20 potentiation. 360,000 compounds, 0.036% hits; in the data active means potentiation above about 30%; further: 0% is about no effect
# TRHR ag: activates the human TRH receptor; 360,000 compounds, 0.18% hits; activation, % at 2 µM; TRHR cells, calcium flux fluo-8, FDSS agonist mode; P34981; further: 0% is about no effect
#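 Steps: seed TRHR cells overnight; add fluo-8 no-wash Ca dye, RT 30 min–1.5 h; record 10 s baseline; pin-transfer compounds; monitor fluorescence 1 cycle/s for the agonist window. Calcium increases flag candidate agonists.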
# TRHR PAM: allosterically enhances the human TRH receptor | AID 493056 | 360,000 compounds, 0.66% hits | P34981 | enhancement, % at 2 µM | TRHR cells, fluo-8 calcium fluorescence, EC20 TRH enhancement; in the data active means enhancement above about 30%; further: 0% is about no effect
#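 Enhancer read-out: after compound pinning and an initial kinetic agonist-mode read, an EC20 of TRH (10 nM final) was injected and fluo-8 calcium signal (Ex 480/Em 530) followed at 1 s/cycle for 100 cycles in TRHR-expressing cells.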
# D1 antagonist: antagonists of human D1 dopamine receptor; P21728; HEK293 TREx D1 cells, calcium flux, dopamine EC80; stronger effect = lower value; activity change, negative = inhibition, % at 10 µM; 360,000 compounds, 3.2% hits; AID 504652; in the data active means activity change below about -30%; further: on the % scale 0 is the no-effect control and ±100 the full control effect
#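 Antagonism measured as reduced calcium response to an EC80 dopamine addition following 180 s compound pre-read; cells were inducible HEK293 Trex D1 plated overnight at 30 C, read kinetically at 1 cycle/sec.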
# * marks the source's active call; other numbers are inactive results; nt = no result shown. Unless noted, no stated cut-off is given here; in the data, active means activation above about 30%; inactive means the rest.
SMILES,D1 ag,D1 PAM,TRHR ag,TRHR PAM,D1 antagonist
CC(=O)NN1C(=O)c2ccccc2NC1c1ccccc1O (stereo unspecified),2,10,0,33*,29
O=C(Cn1c(C(=O)OCCO)cc2ccccc21)c1ccccc1,0,-11,0,3,2
N#CCc1nn(Cc2ccc(F)cc2)c(=O)c2ccccc12,2,-8,1,-8,-32*
Cc1nc(COc2ccc(C(=O)NCc3ccccc3CN3CCCCC3)cc2)cs1,34*,4,-1,13,-64*
CCOc1cccc(C(=O)N2CCC(c3nc4ccccc4s3)CC2)c1,0,-2,0,5,-36*
COc1ccc(N2C(=O)CN=C2Nc2nc(C)cc(C)n2)cc1,4,0,-2,0,-4
CCCCOc1ccc(CSC(=N)N)cc1Cl,65*,10,0,3,42
COc1cccc(-c2cc(C(=O)Nc3c(C)nn(Cc4ccccc4Cl)c3C)no2)c1,9,-1,0,6,1
O=C(O)CC1NC(=O)N(c2ccccc2)C1=O (stereo unspecified),1,-5,1,-12,2
CC(C)c1cc(N2CCN(C(=O)c3ccco3)CC2)n2c(nc3ccccc32)c1C#N,0,-3,0,-3,-33*
CCOc1cc(C(=O)NCCc2sc(-c3ccc(F)cc3)nc2C)cc(OCC)c1OCC,7,-3,0,-3,3
COc1ccc(/C(=C/Nc2cccc(Br)c2)C(C)=O)cc1OC,-1,-5,-1,41*,-11
CCOC(=O)c1cc(S(=O)(=O)NCc2cccc(Cl)c2)[nH]n1,2,-1,0,3,10
Cc1ccccc1NC(=O)Cn1c([N+](=O)[O-])cnc1C,0,-4,1,-3,-47*
Cc1nc(-c2ccccc2)sc1CCNC(=O)C(=O)Nc1ccc(F)c(Cl)c1,7,-4,2,0,1
COc1ccc(NC(=O)c2oc3ccccc3c2NC(=O)COc2ccc(F)cc2)c(OC)c1,3,0,0,39*,5
COc1ccccc1OCc1nnc(-c2ccccc2)o1,-1,1,-1,-2,2
CC(C)c1ccc2[nH]c(O)c(N=NC(=S)NCCc3ccccc3)c2c1,6,-1,-1,2,14
Cc1csc(NC(=O)C2CCN(S(=O)(=O)c3ccccc3F)CC2)n1,24,-11,0,8,-38*
CN(C)c1ccc(CNc2nc(-c3ccccc3)nn2S(C)(=O)=O)cc1,-1,-1,0,2,9
COc1ccc(CCNC(=O)Nc2cccc([N+](=O)[O-])c2)cc1,15,-6,-1,-4,-34*
COc1ccc2cc(C(C)C(=O)OC(C)C)ccc2c1 (stereo unspecified),1,0,0,-3,-37*
Cc1ccccc1-c1noc(-c2ccc(NCc3cccnc3)c([N+](=O)[O-])c2)n1,14,-2,-1,6,-10
COc1cc(O)c(C(=O)/C=C/c2ccccc2)c(OC)c1,2,-3,0,-5,-56*
O=C(Nc1ccc(Cc2ccncc2)cc1)C1CCC(N2C(=O)C3CCCCC3C2=O)CC1 (stereo unspecified),9,-6,0,1,-39*
SMILES,D1 ag,D1 PAM,TRHR ag,TRHR PAM,D1 antagonist
Cc1cccc(OCC(=O)Nc2ccc(S(=O)(=O)N(Cc3ccccc3)c3ccccc3)cc2)c1,17,-1,1,4,7
Cn1cc(C(=O)c2ccccc2)cc1-c1nc2ccccc2n1C,5,1,0,2,-31*
Fc1ccc([C@@H]2CCNC[C@H]2COc2ccc3c(c2)OCO3)cc1,59*,0,2,0,-37*
Oc1ccccc1-c1cc(C(F)(F)C(F)F)[nH]n1,10,-3,1,-7,-12
Cc1nn(CC(=O)OCC(=O)NC(C)c2ccccc2)c(C)c1[N+](=O)[O-] (stereo unspecified),1,6,0,-4,-34*
CC1CCCN(C(=O)N2c3ccccc3Sc3ccccc32)C1 (stereo unspecified),1,-4,0,-7,-3
O=[N+]([O-])c1ccc(-c2ccc(/C=N/Nc3nc(NCc4ccccc4)nc(N4CCOCC4)n3)o2)cc1,74*,2,21,-1,-12
O=c1nc2n(c3ccccc13)Cc1ccccc1-2,3,-4,0,8,6
O=C(CSc1ncn[nH]1)Nc1ccc(Br)cc1F,1,1,-1,-4,-36*
COc1ccc(N(CC(=O)Nc2ccc3c(c2)OCCO3)S(=O)(=O)c2c(C)nn(C)c2C)cc1,1,-6,0,-1,-30*
Cc1nc2nncn2c(NCc2ccc(Cl)cc2)c1C,3,-2,1,1,-34*
O=C(NCc1ccc(F)cc1)c1ccc2c(=O)n3c(nc2c1)CCCCC3,1,-6,-1,0,-23
CN(C)c1nc(N(C)C)n(C(=O)c2ccc(F)cc2)n1,4,-4,0,-4,-33*
COC(=O)c1ccc(NC(=O)c2cccc(OC)c2)cc1,23,-3,-1,-9,-52*
O=C(c1ccccc1)c1ccc(OCCOCCN2CCN(Cc3ccccc3)CC2)cc1,29,-10,0,4,-33*
O=C(NCc1ccccc1)c1cc2ccc3cccnc3c2[nH]1,1,2,1,31*,3
CC(=O)Nc1cc2ccccc2oc1=O,-1,1,0,-6,15
COc1ccc(OCCOCCOc2ccc(C)cc2[N+](=O)[O-])cc1,8,2,0,-1,-7
Cc1[nH]c2ccccc2c1SCC(=O)N1CCN(c2ccccc2)CC1,-1,-7,0,11,-43*
O=C(Nc1ccncc1)c1sc2ccccc2c1Cl,6,-7,0,4,-41*
c1ccc2c(c1)Cc1ccccc1O2,-1,-5,-2,3,-6
COC(=O)c1ccc(NC(=O)C(=O)c2c[nH]c3ccccc23)cc1,-1,-8,0,7,-7
Cc1noc(C)c1COC(=O)c1cccnc1Cl,4,-3,0,-3,-34*
C#CCOCCOCCOCCNc1nc(N2CCN(C(=O)CCCCCCCCCCNC(=O)[C@H]([C@@H](C)CC)n3cc(CCCCCN)nn3)CC2)nc(N2CCN(C(=O)CCCCCCCCCCNC(=O)[C@@H]([C@H](C)O)n3cc(C)nn3)CC2)n1,156*,55*,0,3,3
